Several values for one entry are separate records, joined by “and”; a condition that tells them apart may be missing. Equal values may be shown once. Records with an inconclusive call do not appear. Activity calls are given as the source filed them. Unless noted, calls come from the whole dose curve; as a rule, active = well fitted curve in the direction sought with a large enough effect; inconclusive = small, poorly fitted or top-dose-only effect, or another doubt; inactive = no such curve, though single readings can be large; an effect the other way counts as inactive or inconclusive.
Experiments:
[1] = molecular target: Cytochrome P450 1A2 (Homo sapiens) (UniProt P05177); test: p450-cyp1a2 (AID 410; calls by dose curve; note: potency is the fitted concentration of half-maximal effect)
Method in brief: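 Inhibition was calculated relative to 57 uM furafylline (full inhibition). The reaction used human CYP1A2 at 20nM with Luciferin-ME at its Km, 100uM, driven by an NADPH-regenerating system for 60 min at room temperature.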

[2] = Stat Signaling Pathway (AID 446; active = well fitted curve in either direction with a large enough effect, not every such curve was filed as active;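 note: ME-180 cervical cancer cells given 40 pM IL-6 alongside compound; SIE-controlled beta-lactamase reporter measured as 460/530 nm FRET emission ratio; % is set by controls: 0 for no effect and ±100 for the full control effect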)
Method in brief: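 ME-180 SIE-bla cells; overnight plating; cpd + IL-6 40 pM, 5 h, 37 C; LiveBLAzer 2.5 h RT; 460/530 nm emission ratio. Normalized to 300 pM IL-6 and 125 nM JAK inhibitor controls.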

[3] = Cell Viability - BJ (AID 421; calls by dose curve;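 note: potency is the fitted concentration of half-maximal effect; cells exposed to compound for 40 hours at 37 °C before readout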); settings: BJ fibroblast viability, qHTS
Method in brief: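 Luminescent ATP signal (CellTiter-Glo, 20 min at room temperature) served as the read-out of viable BJ cells after 40 hours of compound treatment. Responses were scaled between DMSO and 100 uM tamoxifen, and AC50 values were obtained by Hill modeling.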

[4] = Cell Viability - Jurkat (AID 426;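 active = dose-dependent loss of cell ATP signal giving a full or clear fitted curve, ranked by lower potency value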; note: potency is the fitted concentration of half-maximal effect); settings: qHTS
Method in brief: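 Seed 5000 Jurkat E6-1 cells/well; add compound; incubate 40 hr at 37 °C; add CellTiter-Glo; wait 20 min at room temperature; read luminescence. Fit concentration-response with Hill equation for AC50.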

[5] = Cell Viability - Hek293 (AID 427;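 active = compounds whose dose-response curve shows a full or clear partial loss of cell viability, called from curve shape rather than a numeric limit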;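 note: potency is the fitted concentration of half-maximal effect; cells exposed to compound for 40 hours at 37 °C before reading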); settings: qHTS
Method in brief: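 Luminescent ATP read-out (CellTiter-Glo, 20 min RT) after 40 hr compound exposure at 37 °C in complete medium. Signal normalized to DMSO (basal) and 100 uM tamoxifen (100% inhibition); concentration-response fitted with the standard Hill equation to give AC50.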

[6] = Cell Viability - HepG2 (AID 433; calls by dose curve;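 note: potency is the fitted concentration of half-maximal effect; potency for ATP loss meaning cytotoxicity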); settings: qHTS
Method in brief: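 In this qHTS format, a 40 h, 37 °C compound incubation of HepG2 cells in complete medium precedes a 20 min CellTiter-Glo step at room temperature. Tamoxifen and doxorubicin serve as positive controls; Hill-equation fits yield AC50.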

[7] = Cell Viability - MRC5 (AID 434; calls by dose curve;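 note: potency is the fitted concentration of half-maximal effect; potency reflects cytotoxicity seen as loss of intracellular ATP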); settings: MRC5 lung fibroblast viability, qHTS
Method in brief: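 qHTS cytotoxicity in human lung fibroblast MRC5 cells; 40 hr treatment, 37 °C; cellular ATP by luciferase luminescence; DMSO = 0%, 100 uM tamoxifen = 100% inhibition; Hill-fit AC50.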

[8] = Cell Viability - SK-N-SH (AID 435; calls by dose curve;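 note: potency is the fitted concentration of half-maximal effect; compound exposure lasted 40 h at 37 °C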); settings: SK-N-SH neuroblastoma cell viability qHTS
Method in brief: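 Human neuroblastoma line, 40 h exposure at 37 °C, ATP quantified via luciferase luminescence; DMSO and 100 uM tamoxifen define 0 and 100% inhibition for AC50 fitting.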

[9] = Cell Viability - N2a (AID 540);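 note: plate controls were DMSO alone for no effect and tamoxifen control for full effect; nearly all actives have a fitted effect of over 45% in size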
Method in brief: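 First, 1500 N2a cells per well incubate 5 hr at 37 °C; next, compounds are added and incubated 40 hr at 37 °C; finally CellTiter-Glo is added and luminescence read after 20 min, with AC50 derived by Hill modeling.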

[10] = Cell Viability - NIH 3T3 (AID 541);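 note: plate controls were DMSO alone for no effect and tamoxifen positive control for full effect; nearly all actives have a fitted effect of over 25% in size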
Method in brief: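 AC50 values reflect concentration-dependent loss of intracellular ATP in NIH 3T3 cells after 40 hr treatment in complete culture medium, quantified by luciferase-based luminescence.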

[11] = Cell Viability - HUV-EC-C (AID 542); note: % is set by controls: 0 for no effect and ±100 for the full control effect; nearly all actives have a fitted effect of over 35% in size
Method in brief: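 Decrease in cellular ATP, quantified by luciferase luminescence, reflects toxicity in normal human vascular endothelial HUV-EC-C cells given compound for 40 hr in complete culture medium. Values are AC50s from concentration-response curves.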

[12] = Cell Viability - H-4-II-E (AID 543); note: % is set by controls: 0 for no effect and ±100 for the full control effect; nearly all actives have a fitted effect of over 35% in size
Method in brief: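 Here, cytotoxicity is measured in the rat hepatoma line H-4-II-E as loss of intracellular ATP after 40 hr compound treatment, detected by luciferase luminescence.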

[13] = Cell Viability - SH-SY5Y (AID 544); settings: SH-SY5Y neuroblastoma cell viability; at 92.2 µM (top of the series);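 note: 0% = DMSO alone and -100% = 100 µM tamoxifen; nearly all actives have a fitted effect of over 55% in size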
Method in brief: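 Cytotoxicity is scored as a concentration-dependent fall in intracellular ATP in human SH-SY5Y cells treated 40 hr in complete culture medium. Potency is expressed as AC50 from a Hill equation fit.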

[14] = Cell Viability - Renal Proximal Tubule (AID 545);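 note: 0% = DMSO only and -100% = 100 µM tamoxifen; nearly all actives have a fitted effect of over 40% in size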
Method in brief: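 In this qHTS format, normal rat kidney-derived proximal tubule cells in complete culture medium receive compound titrations, then sit 40 hours at 37 °C before luciferase-based ATP quantitation; potency is reported as AC50 from concentration-response curves.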

[15] = molecular target: Mitogen-activated protein kinase 10 (Mus musculus) (UniProt Q61831); test: JNK3 AlphaScreen Assay (AID 530; active = well fitted curve in either direction with a large enough effect, not every such curve was filed as active;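 note: kinase came from lysate of stimulated human HepG2 cells; signal reports phosphorylation of biotinylated GST-cJun 1-79 at Ser73 with 10 µM ATP; % is set by controls: 0 for no effect and ±100 for the full control effect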)
Method in brief: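 Room-temperature AlphaScreen kinase assay; pre-activated HepG2 lysate as JNK3 source, biotin-GST-cJun(1-79) substrate, 10 uM ATP, compound 15 min preincubation.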

[16] = AP1 Signaling Pathway (AID 357; active = well fitted curve in either direction with a large enough effect, not every such curve was filed as active;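 note: ME-180 reporter cells stimulated with EGF at its EC50 level; % is set by controls: 0 for no effect and ±100 for the full control effect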)
Method in brief: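 Read-out was the 460nm/530nm emission ratio (excitation 405nm) after CCF4 loading for 2.5 hours at room temperature. Cells carried an AP-1-driven beta-lactamase reporter, were stimulated with EC50 EGF plus compound for 5 hours, and AC50 values came from titrations.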

[17] = molecular target: Glucocorticoid receptor (Homo sapiens) (UniProt P04150); test: GR-GFP Redistribution (AID 450;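 active = compounds whose dose series gives a full or clear partial fitted curve of increased nuclear translocation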; note: potency is the fitted concentration of half-maximal effect); settings: U2OS GR-GFP nuclear translocation, laser cytometry, 2 h
[18] = molecular target: Glucocorticoid receptor (Homo sapiens) (UniProt P04150); test: GR-EFC Redistribution (AID 451; calls by dose curve; note: potency is the fitted concentration of half-maximal effect); settings: CHO-K1 GR-EFC translocation, beta-gal luminescence, 2 h
Method in brief: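 Translocation of GR-ED fusion to nuclear EA restores b-gal, read by luminescence after 1 h room-temperature detection. Engineered CHO-K1 biosensor cells, 1,000/well, exposed 2 h at 37 C to titrations up to 46 uM final.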

[19] = NFAT Signaling Pathway (AID 444; active = well fitted curve in either direction with a large enough effect, not every such curve was filed as active;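 note: carbachol stimulus at about its EC50 of 1 µM final; % is set by controls: 0 for no effect and ±100 for the full control effect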); settings: Jurkat NFAT-bla M1, carbachol, beta-lactamase ratio, 5 h; at 17.2 µM (top of the series) unless noted
Method in brief: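 Read-out: CCF4 FRET ratio (460 nm/530 nm) after 1 h RT dye loading, used for %activity and AC50 from titration series. Cells: Jurkat NFAT-β-lactamase/M1 line, treated with compound plus 1 uM carbachol for 5 h, 37 °C.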

Sequence of Glucocorticoid receptor (Homo sapiens) (P04150 whole entry, looked up, the tested form may be a part): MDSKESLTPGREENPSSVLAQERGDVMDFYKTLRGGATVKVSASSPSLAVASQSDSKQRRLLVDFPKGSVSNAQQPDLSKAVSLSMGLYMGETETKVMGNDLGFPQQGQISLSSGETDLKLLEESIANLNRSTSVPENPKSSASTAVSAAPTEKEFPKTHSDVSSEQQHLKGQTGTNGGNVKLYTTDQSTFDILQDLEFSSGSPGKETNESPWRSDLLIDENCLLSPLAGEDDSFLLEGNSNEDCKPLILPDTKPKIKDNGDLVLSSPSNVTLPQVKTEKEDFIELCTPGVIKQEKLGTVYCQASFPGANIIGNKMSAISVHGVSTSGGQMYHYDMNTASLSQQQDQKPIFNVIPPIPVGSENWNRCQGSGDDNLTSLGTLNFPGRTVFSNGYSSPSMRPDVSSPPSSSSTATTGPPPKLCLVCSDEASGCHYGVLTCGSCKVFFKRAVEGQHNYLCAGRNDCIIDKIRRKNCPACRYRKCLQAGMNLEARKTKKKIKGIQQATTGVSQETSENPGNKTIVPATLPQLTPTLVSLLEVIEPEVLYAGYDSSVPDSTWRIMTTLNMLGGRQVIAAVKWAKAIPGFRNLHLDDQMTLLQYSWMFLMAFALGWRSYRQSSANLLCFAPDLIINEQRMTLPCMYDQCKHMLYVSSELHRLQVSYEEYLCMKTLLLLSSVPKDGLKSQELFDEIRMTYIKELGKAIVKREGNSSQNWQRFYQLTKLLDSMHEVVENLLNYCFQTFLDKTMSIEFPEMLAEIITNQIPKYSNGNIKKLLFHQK
Sequence of Cytochrome P450 1A2 (Homo sapiens) (P05177 whole entry, looked up): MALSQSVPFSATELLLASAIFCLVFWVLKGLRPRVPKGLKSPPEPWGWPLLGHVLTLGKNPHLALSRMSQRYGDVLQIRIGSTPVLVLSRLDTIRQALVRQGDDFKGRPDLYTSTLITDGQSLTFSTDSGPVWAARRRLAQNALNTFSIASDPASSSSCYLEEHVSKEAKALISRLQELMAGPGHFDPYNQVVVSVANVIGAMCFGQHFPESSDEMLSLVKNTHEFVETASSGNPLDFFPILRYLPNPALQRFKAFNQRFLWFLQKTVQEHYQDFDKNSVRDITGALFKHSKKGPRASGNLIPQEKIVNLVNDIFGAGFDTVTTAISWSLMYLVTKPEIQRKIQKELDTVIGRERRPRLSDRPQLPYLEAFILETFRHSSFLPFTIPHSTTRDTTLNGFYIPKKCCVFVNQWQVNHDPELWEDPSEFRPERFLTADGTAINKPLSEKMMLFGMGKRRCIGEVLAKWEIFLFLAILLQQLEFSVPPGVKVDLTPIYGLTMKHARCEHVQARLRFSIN

CC[N+](C)(CC)CCOC(=O)C1c2ccccc2Oc2ccccc21
inactive: outcome [2]
active: Potency [1] 10 µM

CC1CC(OC(=O)c2ccccc2O)CC(C)(C)C1 (stereo not drawn)
inactive: Potency [3] > 92 µM | Potency [4] > 92 µM | Potency [5] > 92 µM | Potency [6] > 92 µM | Potency [7] > 92 µM | Potency [8] > 92 µM | outcome [9] | outcome [10] | outcome [11] | outcome [12] | viability change, negative = cytotoxic [13] -0.877% | outcome [14]

CCCCCC(N)=O
inactive: Potency [3] > 92 µM | Potency [4] > 92 µM | Potency [5] > 92 µM | Potency [6] > 92 µM | Potency [7] > 92 µM | Potency [8] > 92 µM | outcome [15] | outcome [9] | outcome [10] | outcome [11] | outcome [12] | viability change, negative = cytotoxic [13] -5.16% | outcome [14]

CC1(C)S[C@@H]2[C@H](NC(=O)C(C(=O)O)c3ccccc3)C(=O)N2[C@H]1C(=O)O (stereo partly drawn)
inactive: outcome [16] | outcome [2] | Potency [17] > 20.6 µM

O=C1C(c2[nH]c3ccccc3c2O)=Nc2ccccc21
inactive: Potency [3] > 92 µM | Potency [4] > 92 µM | Potency [5] > 92 µM | Potency [6] > 92 µM | Potency [7] > 92 µM | Potency [8] > 92 µM | outcome [9] | outcome [11] | outcome [12] | outcome [14]
active: viability change, negative = cytotoxic [13] -102%

CCCNC(C)(C)COC(=O)c1ccccc1
inactive: outcome [16] | outcome [2] | Potency [17] > 20.6 µM | Potency [18] > 20.6 µM | outcome [15]

NC(=O)CC[C@@H](N)C(=O)O
inactive: outcome [16] | activity change, negative = inhibition [19] 0.712% [at 38 µM] | outcome [2] | Potency [17] > 46 µM | Potency [18] > 46 µM

Cc1c(N(C)C)c(=O)n(-c2ccccc2)n1C
inactive: Potency [3] > 92 µM | Potency [4] > 92 µM | Potency [5] > 92 µM | Potency [6] > 92 µM | Potency [7] > 92 µM | Potency [8] > 92 µM | activity change, negative = inhibition [19] -3.81% | outcome [2] | Potency [17] > 20.6 µM | Potency [18] > 20.6 µM | outcome [9] | outcome [10] | outcome [11] | outcome [12] | viability change, negative = cytotoxic [13] -14.6% | outcome [14]

COc1ccc(NS(=O)(=O)c2ccc(N)cc2)nn1
inactive: outcome [16] | activity change, negative = inhibition [19] -4.78% and 5.22% | outcome [2] | Potency [17] > 20.6 µM | Potency [18] > 20.6 µM | outcome [15]

OC(CCN1CCCC1)(c1ccccc1)C1CCCCC1 (stereo not drawn)
active: activity change, negative = inhibition [19] -89.4%
inactive: outcome [16] | outcome [2] | Potency [17] > 20.6 µM

COc1ccc(O)cc1
inactive: Potency [3] > 92 µM | Potency [4] > 92 µM | Potency [5] > 92 µM | Potency [6] > 92 µM | Potency [7] > 92 µM | Potency [8] > 92 µM | outcome [11] | outcome [12] | viability change, negative = cytotoxic [13] 4.2% | outcome [14]

Cc1c(NC(=O)c2cccnc2)c(=O)n(-c2ccccc2)n1C
inactive: outcome [16] | activity change, negative = inhibition [19] -13.6% | outcome [2] | Potency [17] > 20.6 µM | Potency [18] > 20.6 µM | outcome [15]

Cc1cc(=O)[nH]c(=S)[nH]1
inactive: Potency [3] > 92 µM | Potency [4] > 92 µM | Potency [5] > 92 µM | Potency [6] > 92 µM | Potency [7] > 92 µM | Potency [8] > 92 µM | outcome [15] | outcome [9] | outcome [10] | outcome [11] | outcome [12] | viability change, negative = cytotoxic [13] -4.62% | outcome [14]

CC(=O)Nc1ccccc1
inactive: Potency [3] > 92 µM | Potency [4] > 92 µM | Potency [5] > 92 µM | Potency [6] > 92 µM | Potency [7] > 92 µM | Potency [8] > 92 µM | outcome [9] | outcome [10] | outcome [11] | outcome [12] | viability change, negative = cytotoxic [13] -26.9% | outcome [14]

Reference: PubChem BioAssay (NCATS)
